From the supplement of paper PMC10681739

Tests used:
ETS1 [1] = target: T1, ETS1 (UniProt P14921); test: ETS1 binding intensity (PBM fluorescence), ETS1 alone (arbitrary fluorescence units); higher = stronger binding; details: ETS1 concentration 1 nM; RUNX1 concentration 0 nM
T1 sequence: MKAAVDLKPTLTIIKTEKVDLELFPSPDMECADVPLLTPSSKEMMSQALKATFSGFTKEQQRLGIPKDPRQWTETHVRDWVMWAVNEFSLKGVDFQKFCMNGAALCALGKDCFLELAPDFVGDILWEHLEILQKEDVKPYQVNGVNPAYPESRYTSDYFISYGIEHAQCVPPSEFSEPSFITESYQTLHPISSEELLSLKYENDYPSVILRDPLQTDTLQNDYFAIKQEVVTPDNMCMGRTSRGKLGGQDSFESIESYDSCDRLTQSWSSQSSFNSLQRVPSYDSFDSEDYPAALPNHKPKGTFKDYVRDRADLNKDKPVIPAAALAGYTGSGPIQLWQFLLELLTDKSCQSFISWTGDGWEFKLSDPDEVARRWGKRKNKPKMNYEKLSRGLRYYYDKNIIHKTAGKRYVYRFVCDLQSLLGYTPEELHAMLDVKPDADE

ETS1 [2] = target: T1, ETS1; test: ETS1 binding intensity (PBM fluorescence) in presence of RUNX1, normalised to ETS1-only experiment (arbitrary fluorescence units); higher = stronger binding; details: ETS1 concentration 1 nM; RUNX1 concentration 25 nM

Row | Sequence | ETS1 binding intensity (ETS1 [1]) | ETS1 binding intensity (ETS1 [2])
1 | CGAGCTCGCAAGAGGAAACCGCGGCGCGGAGGCAGC | 681 | 1130
2 | GCAGGAAATGACGTCAGACCTCACTGCGGGTCTGAG | 853 | 1010
3 | TTGCTAGAGGAAGCGCTGCCCCGGCAGCCGCAGCCA | 524 | 596
4 | CTACATGTTTCACAGGAAGGTGGTCACCAGGAGGCA | 782 | 821
5 | GACAGGATACAAGAATTCCGCGGACTGCCGCAGTCG | 642 | 649
6 | GGAGCAGGAAGCGTCGCCGGGGGGCCCACAAGGGTA | 528 | 614
7 | TAAAGCGGAAGGGGCCGGCTCTGCGGCCTGGCCGCT | 553 | 770
8 | GAATGACAGGAAGATGATTAGTGATAGTGGGTTTGG | 740 | 880
9 | ATGTAAACAAGGATGTGAGTTCTGCGGCCACACTCT | 448 | 763
10 | GTACGCTCTTCACTTCCCGTACCCGCGCCCGGCAGG | 609 | 634
11 | CTGACAGCTTCCGCACAAAGCGCGGTCTATTTCTCC | 405 | 544
12 | TCCAGCCGGACGCGATGCCTGGAGGCTGCGGGCGCC | 328 | 597
13 | GGCTTGCCAAGAGGAAATTTGAAGCCACAATAACAT | 808 | 951
14 | GTCGGGAAGTAGGCGGGGTGACGTGTGGTTGACGAG | 426 | 546
15 | GGTTGTGGAGTAGGATGTGGTGTCTAGCTTTCAGCA | 588 | 568
16 | GGATTAGAACTGCTTCCTCCTGTGGTTTACCAGAAA | 417 | 595
17 | ACGCTGGAATCGCGGAAACCGCCGGTGCACGTTGGA | 531 | 627
18 | AGCACAGGTTCCCAGGAAATGTGGGTTGAACAAGGC | 1250 | 1250

Row | Sequence | ETS1 binding intensity (ETS1 [1]) | ETS1 binding intensity (ETS1 [2])
19 | GCTATCGAGCTTCCTGCAGCGGTGGCCACCCGAGCA | 482 | 418
20 | CTTTTTGATTTCCTCAAGCATCCCACAAATACACAG | 539 | 659
21 | AGGGAGACCGGGCCGGATTGCGGGGAGTGAGCAGGT | 543 | 360
22 | CCGACCTTAACGACATCCTGCGGCTCAGCGTGGAGG | 489 | 437
23 | ACGCCGCGCATCCGCGCTTTACGGCGGCCGCAAAAT | 405 | 563
24 | AGTGTAAACACGGAAGTGGCCGCAGGGGTGGGGGAT | 1820 | 2690
25 | GCAGAAGGAAGTGTGGCTTGGCGCGGTGGCTCACAC | 475 | 405
26 | CAGCCAGCCAGGAAGCAGGGGCTGCGGGGCTGACAG | 691 | 524
27 | CCTCCCGGCTTCCGTTCCTTGACCACCTCCTTCTCG | 560 | 501
28 | CCATGCGCTGCTTCCTTCCACTTACCGCCCTCGCAC | 523 | 331
29 | TAGGCCGGAAAGCACCACCGTCCTCCCGCAGGCCGC | 455 | 386
30 | TTTCCAGAGGATGTAGCTTCTGCGGGAGAGCTTCAA | 546 | 584
31 | TCGGTGAAGGACGGAAGATGATAGCCACATTTCTTC | 512 | 485
32 | AAGCAGAGCTCAGGATGTGGTGCCGTGCGAGGGCGG | 697 | 847
33 | CTTCGCCGCTTCCAGGAAGGGCCACAACGGCCGTCG | 563 | 483
34 | CGTTTGCCTATCTTCCTCCCCACAGAAGCACTCCAT | 453 | 399
35 | AGAGGAAGTAAATTCTAACAGTGGAAACCACAGATT | 647 | 2290
